Drawing on PubChem BioAssay (EPA / NIEHS), this text covers outcome and AC50 for 4 compounds.

Assay [1] in a line: CEETOX_H295R_PROG: CeeTox H295R High-throughput Steroidogenesis Assay for Progesterone (PROG) (AID 2283442).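 On AC50: human H295R adrenal cells primed with 10 µM forskolin before dosing; progesterone secreted into medium by H295R cells measured by HPLC-MS/MS.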 Conditions: actives raise or lower the signal. The procedure, abridged: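 Steps: seed H295R cells and let them adhere overnight; prime 48 h with 10 uM forskolin; dose with compound in DMSO at 0.1% final for 48 h; extract medium steroids with MTBE; measure progesterone by LC-MS/MS. MTT viability was run in the same wells.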

Read-out in assay [2]: Tumor necrosis factor receptor superfamily member 6 (Homo sapiens) (UniProt P25445)
The experiment in a line: LTEA_HepaRG_FAS: Life Technologies and Expression Analysis (LTEA) Assay for Fas cell surface death receptor (FAS) using HepaRG (AID 2283447). Conditions: mRNA level, 48 h; actives raise or lower the signal. The essentials: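 FAS transcript level was measured by TaqMan qRT-PCR against three housekeeping genes after 48 h chemical exposure. Cells were HepaRG, 0.5% DMSO vehicle, with a top concentration of 100 uM and half-log dilutions over eight points, in duplicate.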

Read-out in assay [3]: Fatty acid synthase (Homo sapiens) (UniProt P49327)
The experiment in a line: LTEA_HepaRG_FASN: Life Technologies and Expression Analysis (LTEA) Assay for Fatty Acid Synthase (FASN) using HepaRG (AID 2283448).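 On AC50: differentiated human HepaRG liver cells in serum-free induction medium.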 Conditions: mRNA level, 48 h; actives raise or lower the signal. The procedure, abridged: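 Cells were plated, cultured 48 h, switched to serum-free induction medium, then dosed in duplicate (max 100 uM, half-log dilutions, 0.5% DMSO) for 48 h. RNA was then isolated and FASN quantified by qRT-PCR.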

Read-out in assay [4]: Cyclin D2 (CCND2), CCND2 (gene 894)
As to the kind of experiment: LTEA_HepaRG_CCND2: Life Technologies and Expression Analysis (LTEA) Assay for Cyclin D2 (CCND2) using HepaRG (AID 2283449). Conditions: mRNA level, 48 h; actives raise or lower the signal. The procedure, abridged:
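CCND2 transcript levels, quantified by qRT-PCR and normalised to three housekeeping genes, were fitted bidirectionally against 0.5% DMSO. HepaRG cultures were dosed 48 h in duplicate with an 8-point half-log series up to 100 uM.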

Read-out in assay [5]: Cyclin Dependent Kinase Inhibitor 1A (CDKN1A), CDKN1A (gene 1026)
The experiment in a line: LTEA_HepaRG_CDKN1A: Life Technologies and Expression Analysis (LTEA) Assay for Cyclin Dependent Kinase Inhibitor 1A (CDKN1A) using HepaRG (AID 2283450). Conditions: mRNA level, 48 h; actives raise or lower the signal. The procedure, abridged: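 Read-out is CDKN1A mRNA by TaqMan qRT-PCR, normalized to three housekeeping genes and fitted in both directions against the DMSO baseline. Human HepaRG cells were treated 48 h with test chemicals up to 100 uM in half-log steps, 0.5% DMSO.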

Read-out in assay [6]: catalase (CAT), CAT (gene 847)
As to the kind of experiment: LTEA_HepaRG_CAT: Life Technologies and Expression Analysis (LTEA) Assay for catalase (CAT) using HepaRG (AID 2283452).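 On AC50: TaqMan qRT-PCR signal normalized to ACTB GAPDH and POLR2A housekeeping genes.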 Conditions: mRNA level, 48 h; actives raise or lower the signal. The essentials:
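Expression of CAT was quantified by TaqMan qRT-PCR with ACTB/GAPDH/POLR2A normalization after 48 h chemical exposure of HepaRG. Eight-point half-log series, top 100 uM, in 0.5% DMSO; gain or loss fitted against vehicle.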

Read-out in assay [7]: flavin-containing dimethylaniline monooxygenases 3 (FMO3), FMO3 (gene 2328)
The experiment in a line: LTEA_HepaRG_FMO3: Life Technologies and Expression Analysis (LTEA) Assay for flavin-containing dimethylaniline monooxygenases 3 (FMO3) using HepaRG (AID 2283453).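 On AC50: differentiated human HepaRG liver cells in serum-free induction medium.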 Conditions: mRNA level, 48 h; actives raise or lower the signal. The procedure, abridged: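 FMO3 transcript quantified by TaqMan qRT-PCR against three housekeeping genes after 48 h chemical exposure of HepaRG cells. Eight-point half-log series, top 100 uM, 0.5% DMSO vehicle; phenobarbital 1mM induction control; up- or down-regulation fitted.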

Read-out in assay [8]: Cytochrome P450 (CYP1A1), CYP1A1 (gene 1543)
The experiment in a line: LTEA_HepaRG_CYP1A1: Life Technologies and Expression Analysis (LTEA) Assay for Cytochrome P450 (CYP1A1) using HepaRG (AID 2283454). Conditions: mRNA level, 48 h; actives raise or lower the signal. The essentials: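 HepaRG, 48 h post-plating switched to serum-free induction medium; 8-pt conc-response (top 100 uM, half-log, 0.5% DMSO), duplicates, 48 h. Lysis in RLT, TaqMan qRT-PCR for CYP1A1; gain or loss vs DMSO.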

Read-out in assay [9]: CFLAR gene, CFLAR (gene 8837)
As to the kind of experiment: LTEA_HepaRG_CFLAR: Life Technologies and Expression Analysis (LTEA) Assay for CFLAR gene using HepaRG (AID 2283455). Conditions: mRNA level, 48 h; actives raise or lower the signal. The procedure, abridged:
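Transcript level by qRT-PCR (normalized to ACTB, GAPDH and POLR2A) after 48 h chemical exposure of HepaRG cells, top concentration 100 uM with half-log steps, 0.5% DMSO vehicle, duplicates; fitted bidirectionally against DMSO baseline.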

Read-out in assay [10]: Forkhead box O1 (FOXO1), FOXO1 (gene 2308)
As to the kind of experiment: LTEA_HepaRG_FOXO1: Life Technologies and Expression Analysis (LTEA) Assay for Forkhead box O1 (FOXO1) using HepaRG (AID 2283456). Conditions: mRNA level, 48 h; actives raise or lower the signal. The procedure, abridged:
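FOXO1 transcript quantified by qRT-PCR after 48 h chemical exposure (top 100 uM, half-log steps, 0.5% DMSO) of HepaRG cells, housekeeping-normalized (ACTB/GAPDH/POLR2A). Changes fitted in both directions relative to vehicle.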

Read-out in assay [11]: growth arrest and DNA damage 45 (GADD45A), GADD45A (gene 1647)
As to the kind of experiment: LTEA_HepaRG_GADD45A: Life Technologies and Expression Analysis (LTEA) Assay for growth arrest and DNA damage 45 (GADD45A) using HepaRG (AID 2283458). Conditions: mRNA level, 48 h; actives raise or lower the signal. The essentials:
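Transcript induction or loss, quantified by TaqMan qRT-PCR against three housekeeping genes, is the read-out. HepaRG cells received chemicals for 48 h across eight half-log concentrations from 100 uM in 0.5% DMSO; gain and loss fitted relative to DMSO.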

Read-out in assay [12]: ABC Transporter (ABCB1), ABCB1 (gene 5243)
The experiment in a line: LTEA_HepaRG_ABCB1: Life Technologies and Expression Analysis (LTEA) Assay for ABC Transporter (ABCB1) using HepaRG (AID 2283460). Conditions: mRNA level, 48 h; actives raise or lower the signal. The procedure, abridged:
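ABCB1 transcript level measured by TaqMan qRT-PCR against three housekeeping genes after 48 h chemical exposure of differentiated HepaRG cells. Top concentration 100 uM, half-log steps, eight points, 0.5% DMSO vehicle; bidirectional fit relative to DMSO.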

Read-out in assay [13]: growth arrest and DNA damage 45 (GADD45B), GADD45B (gene 4616)
The experiment in a line: LTEA_HepaRG_GADD45B: Life Technologies and Expression Analysis (LTEA) Assay for growth arrest and DNA damage 45 (GADD45B) using HepaRG (AID 2283461). Conditions: mRNA level, 48 h; actives raise or lower the signal. The procedure, abridged:
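HepaRG, ~100,000 cells/well, 48 h plating; serum-free induction medium; cpd 100 uM top, half-log x8, 0.5% DMSO, duplicate, 48 h; lysis in RLT, RNA isolation, qRT-PCR; norm ACTB/GAPDH/POLR2A; bidirectional fit vs DMSO.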

Read-out in assay [14]: ABC Transporter (ABCC3), ABCC3 (gene 8714)
As to the kind of experiment: LTEA_HepaRG_ABCC3: Life Technologies and Expression Analysis (LTEA) Assay for ABC Transporter (ABCC3) using HepaRG (AID 2283462). Conditions: mRNA level, 48 h; actives raise or lower the signal. The procedure, abridged:
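Human HepaRG, 48 h dosing, 8-pt half-log series from 100 uM, 0.5% DMSO vehicle, duplicates. ABCC3 mRNA by TaqMan qRT-PCR, housekeeping-normalized; bidirectional curve fit vs DMSO.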

Read-out in assay [15]: ABC Transporter (ABCC2), ABCC2 (gene 1244)
As to the kind of experiment: LTEA_HepaRG_ABCC2: Life Technologies and Expression Analysis (LTEA) Assay for ABC Transporter (ABCC2) using HepaRG (AID 2283464). Conditions: mRNA level, 48 h; actives raise or lower the signal. The procedure, abridged:
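HepaRG, 48 h post-plating; serum-free induction medium; cpd 8-pt, 100 uM top, half-log, 0.5% DMSO, duplicate, 48 h. Readout: ABCC2 mRNA by qRT-PCR, norm. ACTB/GAPDH/POLR2A. Bidirectional fit vs DMSO baseline.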

Read-out in assay [16]: Broad substrate specificity ATP-binding cassette transporter ABCG2 (Homo sapiens) (UniProt Q9UNQ0)
As to the kind of experiment: LTEA_HepaRG_ABCG2: Life Technologies and Expression Analysis (LTEA) Assay for ABC Transporter (ABCG2) using HepaRG (AID 2283465). Conditions: mRNA level, 48 h; actives raise or lower the signal. The essentials: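 ABCG2 transcript was quantified by TaqMan qRT-PCR against three housekeeping genes in HepaRG cells. Cells were treated in duplicate for 48 h across an 8-point half-log series up to 100 uM, with 0.5% DMSO vehicle. Gain or loss versus DMSO was fit.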

Read-out in assay [17]: Cyclin D1 (CCND1), CCND1 (gene 595)
As to the kind of experiment: LTEA_HepaRG_CCND1: Life Technologies and Expression Analysis (LTEA) Assay for Cyclin D1 (CCND1) using HepaRG (AID 2283451).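 On AC50: differentiated human HepaRG liver cells in serum-free induction medium; TaqMan qRT-PCR transcript level normalised to ACTB GAPDH and POLR2A housekeeping genes.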 Conditions: mRNA level, 48 h; actives raise or lower the signal. The essentials: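 HepaRG plated 48 h, medium switched to serum-free induction medium, chemicals added in duplicate (top 100 uM, half-log steps, 0.5% DMSO) for 48 h, cells lysed, RNA measured by TaqMan qRT-PCR.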

Read-out in assay [18]: Forkhead box O3 (FOXO3), FOXO3 (gene 2309)
As to the kind of experiment: LTEA_HepaRG_FOXO3: Life Technologies and Expression Analysis (LTEA) Assay for Forkhead box O3 (FOXO3) using HepaRG (AID 2283459). Conditions: mRNA level, 48 h; actives raise or lower the signal. The procedure, abridged:
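FOXO3 transcript measured by qRT-PCR (normalized to ACTB, GAPDH, POLR2A) after 48 h exposure of HepaRG cells in serum-free induction medium. Duplicates, eight half-log concentrations up to 100 uM, 0.5% DMSO; gain or loss fitted against DMSO.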

Read-out in assay [19]: ABC Transporter (ABCB11), ABCB11 (gene 8647)
As to the kind of experiment: LTEA_HepaRG_ABCB11: Life Technologies and Expression Analysis (LTEA) Assay for ABC Transporter (ABCB11) using HepaRG (AID 2283463). Conditions: mRNA level, 48 h; actives raise or lower the signal. The essentials:
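ABCB11 transcript levels quantified by TaqMan qRT-PCR against three housekeeping genes after 48 h chemical exposure of HepaRG cultures. Concentrations up to 100 uM in half-log steps, 0.5% DMSO vehicle; both induction and suppression scored.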

Active and inactive are the calls of the source. How the source made its calls: active means hit-call score of the fitted dose curve at least 0.9, where 1 is the maximum; inactive means score below 0.9.

Broad substrate specificity ATP-binding cassette transporter ABCG2 (Homo sapiens), sequence (Q9UNQ0 whole entry, looked up): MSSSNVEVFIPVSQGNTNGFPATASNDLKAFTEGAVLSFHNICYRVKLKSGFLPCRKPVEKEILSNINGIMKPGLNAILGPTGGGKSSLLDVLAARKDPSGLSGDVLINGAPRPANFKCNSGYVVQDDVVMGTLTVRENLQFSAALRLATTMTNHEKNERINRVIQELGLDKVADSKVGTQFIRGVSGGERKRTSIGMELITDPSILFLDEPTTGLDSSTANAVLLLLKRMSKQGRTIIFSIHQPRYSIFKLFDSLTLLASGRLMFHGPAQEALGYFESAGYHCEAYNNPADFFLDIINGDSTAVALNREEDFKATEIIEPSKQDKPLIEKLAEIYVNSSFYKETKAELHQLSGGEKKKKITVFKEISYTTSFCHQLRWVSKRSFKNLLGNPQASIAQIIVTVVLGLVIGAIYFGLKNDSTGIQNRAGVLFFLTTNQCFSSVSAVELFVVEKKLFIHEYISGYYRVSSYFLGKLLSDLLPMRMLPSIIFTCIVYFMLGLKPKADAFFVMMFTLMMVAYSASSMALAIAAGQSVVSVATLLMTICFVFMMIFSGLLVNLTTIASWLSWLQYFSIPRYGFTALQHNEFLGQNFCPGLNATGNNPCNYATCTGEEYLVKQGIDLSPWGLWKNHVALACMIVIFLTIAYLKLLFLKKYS
Fatty acid synthase (Homo sapiens), sequence (P49327 whole entry, looked up): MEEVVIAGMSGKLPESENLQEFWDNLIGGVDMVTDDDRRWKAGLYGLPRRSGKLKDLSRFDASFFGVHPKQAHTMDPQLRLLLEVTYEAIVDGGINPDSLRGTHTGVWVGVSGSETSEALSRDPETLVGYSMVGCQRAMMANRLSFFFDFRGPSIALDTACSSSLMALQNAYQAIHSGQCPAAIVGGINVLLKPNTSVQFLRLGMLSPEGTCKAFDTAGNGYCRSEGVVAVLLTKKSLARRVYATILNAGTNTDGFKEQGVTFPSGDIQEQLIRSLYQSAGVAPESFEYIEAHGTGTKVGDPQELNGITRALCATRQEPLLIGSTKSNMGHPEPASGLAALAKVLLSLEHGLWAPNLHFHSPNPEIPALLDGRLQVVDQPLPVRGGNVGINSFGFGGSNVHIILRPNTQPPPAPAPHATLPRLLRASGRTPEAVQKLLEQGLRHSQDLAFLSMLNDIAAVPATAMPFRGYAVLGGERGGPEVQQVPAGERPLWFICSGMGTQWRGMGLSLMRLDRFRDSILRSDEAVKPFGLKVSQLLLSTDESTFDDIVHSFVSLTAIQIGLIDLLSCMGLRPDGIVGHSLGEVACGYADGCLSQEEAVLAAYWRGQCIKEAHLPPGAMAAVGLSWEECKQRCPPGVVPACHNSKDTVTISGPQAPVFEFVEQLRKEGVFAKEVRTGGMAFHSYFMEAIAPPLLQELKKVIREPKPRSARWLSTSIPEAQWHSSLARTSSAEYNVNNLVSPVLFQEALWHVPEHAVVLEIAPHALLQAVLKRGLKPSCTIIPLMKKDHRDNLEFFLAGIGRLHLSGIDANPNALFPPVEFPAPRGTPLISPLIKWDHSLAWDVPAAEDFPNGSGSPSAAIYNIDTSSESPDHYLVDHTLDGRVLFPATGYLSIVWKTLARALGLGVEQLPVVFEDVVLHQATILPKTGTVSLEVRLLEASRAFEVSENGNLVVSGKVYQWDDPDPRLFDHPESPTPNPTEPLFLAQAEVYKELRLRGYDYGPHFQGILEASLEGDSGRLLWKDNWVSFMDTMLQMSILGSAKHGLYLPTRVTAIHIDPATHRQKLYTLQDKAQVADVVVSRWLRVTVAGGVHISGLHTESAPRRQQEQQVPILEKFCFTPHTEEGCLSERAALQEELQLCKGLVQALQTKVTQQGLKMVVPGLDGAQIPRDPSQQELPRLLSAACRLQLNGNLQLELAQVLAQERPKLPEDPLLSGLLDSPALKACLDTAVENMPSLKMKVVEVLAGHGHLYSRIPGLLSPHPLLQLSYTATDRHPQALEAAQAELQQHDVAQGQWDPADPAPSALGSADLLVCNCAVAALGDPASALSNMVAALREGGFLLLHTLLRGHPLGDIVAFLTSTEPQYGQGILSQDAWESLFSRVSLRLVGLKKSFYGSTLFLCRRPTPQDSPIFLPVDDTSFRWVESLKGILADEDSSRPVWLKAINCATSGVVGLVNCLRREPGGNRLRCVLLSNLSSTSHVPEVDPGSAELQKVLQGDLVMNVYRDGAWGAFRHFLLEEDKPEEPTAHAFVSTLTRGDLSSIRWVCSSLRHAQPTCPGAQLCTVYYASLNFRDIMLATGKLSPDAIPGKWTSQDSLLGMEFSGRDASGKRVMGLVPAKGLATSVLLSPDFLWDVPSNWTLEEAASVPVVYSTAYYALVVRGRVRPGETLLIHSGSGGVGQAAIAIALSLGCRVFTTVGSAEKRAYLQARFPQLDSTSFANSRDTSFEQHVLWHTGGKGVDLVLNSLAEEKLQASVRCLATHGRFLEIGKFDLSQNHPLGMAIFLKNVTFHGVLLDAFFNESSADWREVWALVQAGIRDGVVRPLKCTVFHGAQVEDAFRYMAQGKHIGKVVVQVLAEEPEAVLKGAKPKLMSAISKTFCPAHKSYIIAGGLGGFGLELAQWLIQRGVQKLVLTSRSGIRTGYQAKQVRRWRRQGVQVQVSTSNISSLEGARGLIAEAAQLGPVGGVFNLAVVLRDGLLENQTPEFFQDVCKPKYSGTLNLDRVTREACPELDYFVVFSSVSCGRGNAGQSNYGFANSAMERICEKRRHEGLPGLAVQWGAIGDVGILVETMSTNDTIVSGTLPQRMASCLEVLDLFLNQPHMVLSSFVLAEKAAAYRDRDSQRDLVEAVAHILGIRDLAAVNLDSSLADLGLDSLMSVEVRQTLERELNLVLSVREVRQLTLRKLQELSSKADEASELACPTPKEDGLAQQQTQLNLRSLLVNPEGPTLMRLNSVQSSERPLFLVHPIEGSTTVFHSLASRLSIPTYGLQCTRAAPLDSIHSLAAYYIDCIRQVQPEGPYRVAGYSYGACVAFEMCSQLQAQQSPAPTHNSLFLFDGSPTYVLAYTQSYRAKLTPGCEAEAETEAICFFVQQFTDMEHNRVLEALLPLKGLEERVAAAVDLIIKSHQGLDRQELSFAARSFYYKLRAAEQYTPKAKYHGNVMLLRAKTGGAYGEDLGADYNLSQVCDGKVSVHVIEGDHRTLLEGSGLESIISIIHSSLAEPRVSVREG

One may read the AC50 as the concentration giving half of the maximal activity seen. With `CC1(C)CC(N=C=O)CC(C)(CN=C=O)C1` (stereo not given), the outcome in assay [1], in [2], in assay [4], in assay [5], in [6] and in assay [7] was inactive. Moreover, the call in assay [8], in assay [9], in assay [10], in assay [11], in assay [12] and in assay [13] was inactive. The result in assay [14], in [15] and in [16] was inactive. In addition, in [3], the AC50 is 69.7 µM (active).

Consider `CCCCC(CC)COC(=O)CC(C(=O)OCC(CC)CCCC)S(=O)(=O)O` (stereo not given), for which the AC50 in assay [2] is 83.5 µM (active); in assay [3], 80.5 µM (active); in [17] it was 85.3 µM (active); in assay [6], 86.6 µM (active); in assay [7], 77.4 µM (active); in [8], 10.3 µM (active). Further, the AC50 in assay [9] was 81.7 µM (active); in assay [10], 80.8 µM (active); in [11] it was 93.9 µM (active); in assay [18], 79.8 µM (active); in assay [12] it was 89.9 µM (active); in assay [13], 82.2 µM (active). Moreover, the outcome in assay [4], in assay [5], in [14] and in assay [16] was inactive.

Take `O=[N+]([O-])C(CO)(CO)CO`: the result in assay [2], in assay [3], in assay [4], in [5], in [17] and in [6] was inactive. The compound was classed as inactive in [7], in assay [9], in [10], in assay [11], in assay [12] and in assay [13]. Further, the call in [14], in [15] and in [16] was inactive. For the same compound, the AC50 in assay [8] was 25.3 µM (active).

In the case of `Nc1ccc2c(c1)C(=O)c1ccccc1C2=O`, the AC50 in assay [1] was 6.71 µM (active); in assay [3], 2.86 µM (active); in assay [5] it was 26.8 µM (active); in assay [17], 1.19 µM (active); in assay [6], 1.57 µM (active); in [7], 12 µM (active). The AC50 is 6.31 µM (active) in [8], 9.75 µM (active) in assay [13], 4.81 µM (active) in [19] and 10.4 µM (active) in [16]. Besides, the outcome in [2], in assay [4], in assay [10], in assay [11], in assay [12] and in assay [14] was inactive. Besides, the outcome in assay [15] was inactive.
